# About 83,000 compounds went through this panel and 20% of them were active in at least one assay; those are over-represented in the sample as a whole.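 Method: cells in 96-well plates; compound added at one concentration; 48 h incubation; percent growth measured; values under 10 scored active.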 Active and inactive are the calls of the source.
# System: UO-31 renal
# Experiment: NCI-60 one-dose screen, 48 h (100 = growth as untreated, 0 = no growth, -100 = all killed)
# Settings: 10 µM unless noted
# Procedure: Growth inhibition of the UO-31 human tumor cell line is measured as a screen for anti-cancer activity. Cells are grown in 96 well plates and exposed to the test compound for 48 hours. Compounds are tested at a single concentration, which is 10^-5 M for most compounds. The reported endpoint is percent growth (GI% or GIPRCNT), where numbers from 0 - 100% represent growth inhibition, and numbers from -100% - 0 represent cell death. For example, a value of 40 represents 60% growth inhibition. A value of 0 means no net growth occurred over the course of the experiment. A value of -40 indicates 40% of cells at the beginning of the experiment died by the end of the experiment. A value of -100 means all cells are dead at the end of the experiment.
# NCI-60 Human Tumor Cell Lines Screen was performed using the standard one-dose NCI protocol, which is described in more detail at https://dtp.cancer.gov/discovery_development/nci-60/default.htm.
# Compounds with GIPRCNT values below 10 were considered active. Activity score was based on GIPRCNT using the following formula: […]
# Score is 0 for GIPRCNT values of 100 or above, 50 for GIPRCNT values of 0, and 100 for GIPRCNT values of -100.
row,Compound,growth
1,CC(C)c1ccc(NC(=O)Cc2ccc(Nc3ncnc4cc(-c5cnn(CCN(C)C)c5)ccc34)cc2)cc1,-72.9% [30 µM] (active)
2,COc1ccc(C2CC(c3ccc4ccccc4c3)=NN2c2nc(O)c(C3=c4cc(Cl)ccc4=NC3=O)s2)cc1 (stereo not given),-85% (active)
3,CN1CCN(c2ccc(Nc3ncc(Cl)c(NC[C@@H]4CCCO4)n3)cc2)CC1,-15.6% (active)
4,CCOc1ccc(-c2nc3ccc(-c4nc5ccc(N6CCN(C)CC6)cc5[nH]4)cc3[nH]2)cc1OCC,98.6% (inactive)
5,CC(C)(C)c1ccc(C(=O)Nc2sc3c(c2C(N)=O)CCC(=O)C3)cc1,-99.6% (active)
6,CNC=O,89.5% (inactive)
7,CCN1CCN(c2ccc(Nc3cc(-c4cccnc4Nc4c(Cl)c(OC)cc(OC)c4Cl)ncn3)cc2)CC1,52.8% (inactive)
8,Cc1cc(-c2noc(C(F)(F)F)n2)ccc1N1CCN(c2cc(C(=O)N(C)C)no2)CC1,62.7% (inactive)
9,CCNCCNc1cc(-c2ccc(C(=O)OC)cc2)c(C#N)c2nc3ccccc3n12,-11.3% (active)
10,CCOC(=O)C(=CNc1ccccc1[N+](=O)[O-])C(=O)OCC,78.2% (inactive)
11,CC1(C)N=C(N)N=C(N)N1c1ccc(Cl)c(Cl)c1,48.3% (inactive)
12,Nc1c(C(=O)c2ccc(Cl)s2)sc2nc3c(cc12)CCCC3,81.2% (inactive)
13,Cc1cnc(Nc2ccc(N3CCN(C)CC3)cc2)nc1Nc1ccc(Cl)c(NS(=O)(=O)C(C)(C)C)c1,-20.7% (active)
14,COc1ccc(CN2C(=O)/C(=C\c3cc(OC)c(OC)c(OC)c3)c3ccccc32)cc1,5.84% (active)
15,NC(N)=N/N=C(/c1ccccc1)c1ccc(N)cc1,95% (inactive)
16,CC(C)OCCCNCC(=O)Nc1ccc(S(=O)(=O)c2ccc(NC(=O)CNCCCOC(C)C)cc2)cc1,90.8% (inactive)
17,COc1cc2c(=O)n(CCCn3ccnc3)c3c4cc5c(cc4ccc3c2cc1OC)OCO5,-27.3% (active)
18,Cc1[nH]c(-c2nc3ccccc3[nH]2)c(C)c1C(=O)N1CCOCC1,82.2% (inactive)
19,CCC(C)NCc1ccccc1 (stereo not given),88% (inactive)
20,N#Cc1c(NC(=O)c2ccccc2I)sc2c1CCCC2,58.1% (inactive)

row,Compound,growth
1,COC1=CC(c2ccc[nH]2)=N/C1=C\c1[nH]c(C)c(C(=O)OCCn2cc(CCC[C@@H]3Cc4cc(O)ccc4C4CC[C@]5(C)[C@@H](O)CC[C@H]5C43)nn2)c1C (stereo not given in full),44.7% (inactive)
2,COc1cc(CNC(=O)/C=C/C=C/c2ccc3c(c2)OCO3)ccc1OCc1cn(-c2ccc(Cl)c(Cl)c2)nn1,45.5% (inactive)
3,CCn1c(Sc2nnc(NC(C)=O)s2)nc2c1c(=O)n(C)c(=O)n2C,83.5% (inactive)
4,CCN(CC)N=Nc1nn(C(=O)Nc2ccc(Cc3ccccc3)cc2)c2ccc(Cl)cc12,65.6% (inactive)
5,N#Cc1c(Oc2ccc([N+](=O)[O-])cc2)nc2sc3cc(Cl)ccc3n2c1=N,72.5% (inactive)
6,O=S(=O)(Nc1ccsc1-c1nc(-c2ccccc2)no1)c1cc(Cl)cc(Cl)c1,83.2% (inactive)
7,COC(=O)c1ccc2oc(NC(=O)c3ccc(N4CCOCC4)c([N+](=O)[O-])c3)nc2c1,75.4% (inactive)
8,C[C@H]1[C@H](C)CC[C@]2(C(=O)N3CCN(C)CC3)CC[C@]3(C)C(=CC[C@@H]4[C@@]5(C)C/C(=C/c6cccnc6)C(=O)C(C)(C)[C@@H]5CC[C@]43C)[C@H]12,-92.5% (active)
9,CSc1nc2sc3cc(Cl)ccc3n2c(=N)c1C#N,75.2% (inactive)
10,COc1ccc(Nc2ncc(Br)c(NCCCNC(=O)C3CCC3)n2)cc1,-19.8% (active)
11,COc1ccc(-c2nc3ccccn3c2/C=C/C(=O)c2cc(OC)c(OC)c(OC)c2)cc1,42.9% (inactive)
12,CCOC(=O)c1sc(-c2ccc(OS(=O)(=O)c3ccc(C(C)(C)C)cc3)c(C=O)c2)nc1C,29.9% (inactive)
13,O=C(CC1Sc2ccccc2NC1=O)NNc1ccc(F)cc1 (stereo not given),48.4% (inactive)
14,CN(C)c1ccc(/C=C2\C=C(c3ccccc3)N(CCc3ccccc3)C2=O)cc1,61% (inactive)
15,Clc1ccc(-c2cn(-c3ccccc3)c(-c3ccccc3)n2)cc1,67.8% (inactive)
16,Cn1c(NCCc2ccc(O)c(O)c2)nc2c1c(=O)n(Cc1ccc(Cl)cc1)c(=O)n2C,29.8% (inactive)
17,O=C1Nc2ccccc2/C1=N/N=C/c1ccc(OC2OC(CO)C(O)C(O)C2O)cc1 (stereo not given),78.6% (inactive)
18,C=C(C)[C@@H]1CC[C@]2(CO)CC[C@]3(C)[C@H](CC[C@@H]4[C@@]5(C)C=C(C#N)C(=O)C(C)(C)[C@@H]5CC[C@]43C)[C@@H]12,-8.85% (active)
19,CCOC(=O)C1C(=O)C=C(c2cnccn2)CC1c1ccc(OC)c(OC)c1 (stereo not given),87.4% (inactive)
20,C[C@@H]1CC[C@@H]2[C@@H]1[C@H](OC(=O)/C=C/c1ccccc1)[C@]1(CCCOCCOCCOCCOC(=O)CCCC[C@@H]3SC[C@@H]4NC(=O)N[C@@H]43)C[C@@H](OC(=O)CO)[C@@]2(C)O1,83.1% (inactive)

# Source: PubChem BioAssay (NCI)
